# From PubChem BioAssay
# BAZ2B inh = inhibitors of human BAZ2B bromodomain; AlphaScreen BAZ2B-H3K14Ac peptide displacement; Potency, µM (top dose mostly 114 µM), for the others: at the top dose activity change, negative = inhibition, hits mostly inhibitors; hit rate 4.4% among 360,000; AID 504333; note: % is set by controls: 0 for no effect and ±100 for the full control effect; nearly all actives have a fitted effect of over 60% in size
#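 Compounds, titrated to a top concentration of 110 uM, were incubated 30 min at room temperature with preformed BAZ2B/acetyl-K14 H3 peptide complex (50 nM each). Proximity signal was measured by AlphaScreen after 20 min with beads.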
# G9a inh = G9a (human) methyltransferase inhibition; Q96KQ7; G9a H3K9 monomethylation, AlphaScreen, 2 h; Potency, µM (titrated, usually from 102 µM), for the others: at the top dose activity, negative = inhibition, usual class: inhibitors; hit rate 8.8% among 350,000; AID 504332; note: % is set by controls: 0 for no effect and ±100 for the full control effect; nearly all actives have a fitted effect of over 75% in size
#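 AlphaScreen detection with an anti-monomethyl H3K9 antibody quantified product after a 2 h room-temperature reaction containing 500 nM biotinylated H3K9 peptide, 20 µM SAM and 20 nM enzyme, which had been preincubated 15 min with compound.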
# L3MBTL1 block = inhibitors of human L3MBTL1; Q9Y468; AlphaScreen L3MBTL1–H3K9me1 peptide binding; Potency, µM (doses to about 57.1 µM), without a hit: top-dose activity, negative = inhibition, usual class: inhibitors; hit rate 0.66% among 230,000; AID 485360; note: % is set by controls: 0 for no effect and ±100 for the full control effect; nearly all actives have a fitted effect of over 60% in size
#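 AlphaScreen proximity signal between nickel-chelate acceptor and streptavidin donor beads (final 10 ug/mL) reports binding of 50 nM L3MBTL1 to 75 nM biotin-H3 K9me1 peptide; complex incubated with compounds 30 min at room temperature; cefsulodin titration as control.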
# GLS inhibitor = glutaminase GLS (human) inhibition. hit rate 0.21% among 410,000. Potency, µM (highest dose often 45.5 µM), for inactives: at the top dose activity change, negative = inhibition, usual class: inhibitors. GLS enzymatic activity, qHTS titration. O94925. AID 624170; note: % is set by controls: 0 for no effect and ±100 for the full control effect
# Target sequence (O94925 whole entry, looked up): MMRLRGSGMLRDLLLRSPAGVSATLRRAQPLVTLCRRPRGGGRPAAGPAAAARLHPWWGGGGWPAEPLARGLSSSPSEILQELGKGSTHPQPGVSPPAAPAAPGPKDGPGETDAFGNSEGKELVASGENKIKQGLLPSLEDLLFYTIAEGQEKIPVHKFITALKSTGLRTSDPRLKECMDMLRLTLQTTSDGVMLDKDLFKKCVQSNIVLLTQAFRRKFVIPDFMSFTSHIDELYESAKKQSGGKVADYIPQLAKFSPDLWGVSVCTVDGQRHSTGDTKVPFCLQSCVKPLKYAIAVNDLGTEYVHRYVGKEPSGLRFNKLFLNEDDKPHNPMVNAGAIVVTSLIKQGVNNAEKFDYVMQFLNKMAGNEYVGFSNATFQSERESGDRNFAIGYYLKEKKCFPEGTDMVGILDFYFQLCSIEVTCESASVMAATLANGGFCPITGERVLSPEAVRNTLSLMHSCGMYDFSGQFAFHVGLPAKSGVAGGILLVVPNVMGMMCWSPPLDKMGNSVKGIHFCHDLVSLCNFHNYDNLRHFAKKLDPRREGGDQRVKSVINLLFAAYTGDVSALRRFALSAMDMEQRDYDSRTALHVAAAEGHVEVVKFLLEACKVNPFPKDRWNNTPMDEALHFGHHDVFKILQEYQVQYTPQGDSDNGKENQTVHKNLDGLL
#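 Assay buffer: 45 mM KH2PO4 pH 8.2, 0.02% Tween-20. hKGA acts on L-glutamine (1 mM solution added); product glutamate is reported by an oxidase/peroxidase Amplex Red coupling, with fluorescence taken at baseline and 30 min.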
# JMJD2A Tudor inh = JMJD2A Tudor domain (human) inhibition | AlphaScreen JMJD2A-Tudor / H3K4me3 peptide binding | O75164 | AID 504339 | Potency, µM (titrated, usually from 114 µM), without a hit: top-dose activity change, negative = inhibition, usual class: inhibitors | hit rate 4.4% among 390,000; note: % is set by controls: 0 for no effect and ±100 for the full control effect; nearly all actives have a fitted effect of over 50% in size
# HP1b binding inh = blocks HP1-beta chromodomain binding to methylated histone tails. hit rate 0.56% among 390,000. AlphaScreen HP1-beta / biotin-H3K9me3 peptide binding. AID 540317. Potency, µM (doses to about 114 µM), for the others: at the top dose activity change, negative = inhibition, hits mostly inhibitors. P83916; note: nearly all actives have a fitted effect of over 70% in size
#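 HP1-beta protein (50 nM final) preincubated 30 min at room temperature with biotinylated H3(1-18)K9me3 peptide (50 nM) in PBS pH 7.4, 0.01% Tween-20, then compound added for 30 min. AlphaScreen streptavidin donor/nickel chelate acceptor beads (10 ug/mL final), 30 min dark, luminescence read.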
# An asterisk follows results filed as active; ? = inconclusive; / = no result given; ! = repeats disagree; [ ] = dose if it differs, or a comment. In the library only some 10% were active in any assay of this set; here they are far more common. Calls come from the whole dose curve; as a rule, active = well fitted curve in the direction sought with a large enough effect; inconclusive = small, poorly fitted or top-dose-only effect, or another doubt; inactive = no such curve, though single readings can be large; an effect the other way counts as inactive or inconclusive. Potency is the fitted concentration of half-maximal effect.
SMILES,BAZ2B inh,G9a inh,L3MBTL1 block,GLS inhibitor,JMJD2A Tudor inh,HP1b binding inh
O=C(O)/C=C/C(=O)c1ccc2c(c1)NC(=O)CO2,-7%,3.2µM*,-5%,0%,-12%,-21%
COc1ccc(Oc2ncc3nc(CCc4ccccc4)c(=O)n(C4CC4)c3n2)cc1,/,-3%[12.7 µM],/,/,/,/
O=C(Cn1c(=O)nc(-c2ccccc2)c2ccccc21)Nc1ccc(Cl)c(C(F)(F)F)c1,2%,-2%[12.7 µM],/,2%,7%,33%
CCOC(=O)c1c(NC(=O)COC(=O)/C=C/c2ccco2)sc2c1CC(C)(C)NC2(C)C,?,16µM*,?,3%,?,?
C=CCc1cc(OC)ccc1OCCCCn1cncn1,50µM*,28µM*,-7%,0%,5.6µM*,?
O=C(CSc1n[nH]c(-c2ccccc2Cl)n1)N1CCN(c2ccccc2)CC1,-2%,-22%[59 µM],/,62%,-20%,21%[57 µM]
O=C(NCCc1cnc[nH]1)c1cccs1,-22%,/,/,3%,-6%,29%
O=C(Nc1ccc2c(c1)N(C1CCCC1)C(=O)c1ccccc1S2)c1ccc(F)cc1,-5%,2%[59 µM],/,-2%,-25%,-8%
Cc1nc2ccccc2n1CCc1nc2c3ccccc3nc(=S)n2[nH]1,-3%,14µM*,/,-3%,63µM*,15%
NC(Cc1ccc2nsnc2c1)C(=O)O (stereo not given),/,/,/,3%,2.2µM*,-9%
Cc1ccc(C(=O)N2CCc3cc(CNC(=O)c4ccnn4C)ccc32)cc1,-10%,-1%[59 µM],/,-4%,-21%,22%
COC(=O)c1ccccc1NC(=O)c1cc(-c2ccco2)on1,-14%,40µM*,/,9%,-19%,7%
O=C(CNC(=O)[C@@H]1Cc2ccccc2CN1)Nc1ccc2c(c1)OCCO2,?,40µM*,/,1%,-15%,14%
S=C(NCC1CCCO1)c1ccc(Br)cc1 (stereo not given),-4%,8.9µM*,-4%,20%,-34%,?
O=C1c2cccc3cccc(c23)C(=O)N1OS(=O)(=O)c1ccccc1,7%,27%[59 µM],-5%,-11%,-23%,4%
Cc1ccc2cccc(OC(=O)c3ccc4c(c3)OCCO4)c2n1,/,8.9µM*,-1%,-8%,?,27%
CCCC(=O)NC(c1ccc(Cl)cc1Cl)c1ccc2cccnc2c1O (stereo not given),-2%,20%,4%,-1%,-19%,44%
Cc1cccc(C)c1OCCCn1ccnc1,?,/,22%,5%,25µM*,?
COCCn1c(=O)c(C)nc2cncnc21,/,5%[0.501 µM],/,/,/,/
Cc1c(NC(=O)c2cc(-c3ccc(F)cc3)on2)c(=O)n(-c2ccccc2)n1C,1%,-8%[59 µM],/,0%,79µM*!,4%
CC(NC(=O)c1cccs1)c1n[nH]c(=S)n1C (stereo not given),5%,?,6%,1%,8.9µM*,-11%
N#Cc1c2n(c(=S)n(-c3ccccn3)c1=O)CCCCC2,5%,22µM*,6%,0%,-13%,23%
CC1=C(c2ccccc2)[N+](=O)C2(CCCC2)N1[O-],2%,-23%[59 µM],4%,11%,-11%,13%
COC(=O)c1c(C)nc2ccccc2c1C(=O)O,-38%,-39%,-12%,1%,-12%,11%
O=S(=O)(NCc1ccc(F)cc1)c1ccc2[nH]c3c(c2c1)CCCC3,?,8.9µM*,/,7%,?,-11%
CCOC(=O)C1(Cc2cccc(OC)c2)CCN(C2CCOCC2)CC1,50µM*,50µM*,-18%,3%,-16%,-13%
Cc1cccc(Nc2nnc(SC/C(O)=C(\C#N)c3nc4ccccc4[nH]3)s2)c1,-33%,16µM*,-18%,16%,-17%,1%
